Mtb bLac sens = beta-lactam sensitization of Mtb H37Rv; M. tuberculosis H37Rv growth with meropenem, percent inhibition; inhibition, % at 25 µM; 330,000 tested, 0.27% active;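 also: growth measured after seven days incubation then overnight dye step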
RecA intein inh = Mtb RecA intein splicing inhibition. P9WHJ3. cell-free RecA intein splicing, fluorescence. 290,000 tested, 0.75% active. inhibition, % (no concentration beside the values); in the data active = inhibition above about 30%; inconclusive = no clear call, values can overlap the other calls
GDH-TPI inh = counter-screen for M. tuberculosis FBA inhibitors: GDH-TPI coupled enzymes | GDH-TPI coupled enzyme counterscreen, NADH absorbance | inhibition, % at 4.8 µM | 360,000 tested, 1.2% active; in the data active = inhibition above about 30%
Mtb FBA inh = inhibitors of M. tuberculosis fructose-bisphosphate aldolase; purified M. tuberculosis FBA, fluorescence read-out; inhibition, % at 1 µM; 360,000 tested, 2.3% active; in the data active = inhibition above about 27%
Mtb UGM inh = blocks M. tuberculosis UGM enzyme | purified UGM, fluorescence polarization probe displacement | inhibition, % at 10 µM | 320,000 tested, 0.06% active | AID 504406; in the data active = inhibition above about 10%, passing the limit was not always enough; inconclusive = no clear call, values can overlap the other calls
Rv3671c protease = inhibitors of M. tuberculosis serine protease Rv3671c; inhibition, % at 5.96 µM; 320,000 tested, 0.048% active; in the data active = inhibition above about 38%;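 also: extracellular domain of Rv3671c used as enzyme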
Target sequence (P9WHR9 whole entry, looked up, the tested form may be a part): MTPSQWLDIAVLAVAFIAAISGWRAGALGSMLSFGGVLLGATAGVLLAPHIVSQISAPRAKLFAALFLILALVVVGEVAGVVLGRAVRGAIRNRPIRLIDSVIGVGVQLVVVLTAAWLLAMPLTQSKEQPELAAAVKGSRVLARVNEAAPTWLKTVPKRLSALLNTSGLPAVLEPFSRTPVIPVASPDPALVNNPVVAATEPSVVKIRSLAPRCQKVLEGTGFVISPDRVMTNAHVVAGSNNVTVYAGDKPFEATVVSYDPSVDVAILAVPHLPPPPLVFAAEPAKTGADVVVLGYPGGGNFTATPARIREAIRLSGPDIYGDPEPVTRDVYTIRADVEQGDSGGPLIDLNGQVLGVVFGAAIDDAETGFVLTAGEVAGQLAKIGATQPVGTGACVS
GFP chromo cs = counter-screen GFP chromophore formation inhibition; shares compounds with RecA intein inh; cell-free GFP chromophore formation, fluorescence; EC50, µM; 2,100 tested, 83% active
Each line names hits and unclear results; the compound was inactive in the other large screens (follow-up assays come after a bar, where shown). This is a sample that favours compounds with a hit; in the whole collection about 4% have one here. Unless noted, no rule for the calls is given here.

CNc1cncc(-c2cc(C)c(O)c(C)c2)n1	none (no result: Mtb bLac sens, RecA intein inh, Mtb UGM inh, Rv3671c protease)
c1cncc(CNc2ncnc3sc4c(c23)CCCC4)c1	RecA intein inh 36 | GFP chromo cs inactive
Cc1[nH]nc2c1C1(CCOCC1)C(C#N)=C(N)O2	RecA intein inh 78 | GFP chromo cs 13
CCOc1ccc(/C=C2\SC(=S)N(CCC(=O)Nc3ccccc3C(=O)O)C2=O)cc1	RecA intein inh 36.2 | GFP chromo cs inactive
COc1ccc(-c2nc3ccc(Cl)cn3c2NC2CCCCC2)cc1SC1CCCCC1	none (no result: RecA intein inh, Mtb UGM inh)
O=C1C=C(NCc2ccccc2)c2ccccc2C1=O	RecA intein inh 92 (no result: Mtb bLac sens, Mtb UGM inh, Rv3671c protease) | GFP chromo cs 0.86
Cc1cc(C)n(-c2ccc([N+](=O)[O-])cc2)n1	RecA intein inh 43 | GFP chromo cs inactive
Cc1cc(=O)[nH]c(SC(C)C(=O)Nc2cccc3ccccc23)n1 (stereo unspecified)	none
CC(=O)N1CCC2(CC1)C(C#N)=C(N)Oc1n[nH]c(CSc3ccc(C)cc3)c12	RecA intein inh 74.2 | GFP chromo cs 23.4
CNc1ncnc2c1cnn2C1CCCCO1 (stereo unspecified)	none (no result: Mtb bLac sens, RecA intein inh, Mtb UGM inh, Rv3671c protease)
C/C(CC(=O)Nc1cc(C)ccn1)=N\NC(=O)c1cccc(C)c1	RecA intein inh 70 | GFP chromo cs 18
Oc1cc(O)c2c(c1)O[C@H](c1ccc(O)c(O)c1)[C@H](O)C2	RecA intein inh 35.6 | GFP chromo cs inactive
C[C@H](NC(=O)C1CCN(C(=O)[C@@H]2CCCN2C(=O)OC(C)(C)C)CC1)C(=O)NCc1ccc(F)cc1	none (no result: Mtb bLac sens, RecA intein inh, Mtb UGM inh, Rv3671c protease)
Cc1ccccc1C(=O)Nc1ccnn1C1CCN(C(=O)c2ccoc2)CC1	none
COc1ccc(-c2cc(C(=O)OCC(=O)c3c(N)n(C)c(=O)n(C)c3=O)c3ccccc3n2)cc1	none
CCOc1cc(/C=C2/C(=O)N(c3ccccc3)N=C2C)ccc1OC(=O)c1ccco1	RecA intein inh 78 | GFP chromo cs 2.7
Cc1cc[n+](C2=C([O-])c3ccccc3C(=O)/C2=N\S(=O)(=O)c2cccs2)cc1C	RecA intein inh 32 | GFP chromo cs 6.7
Cc1ccc(N2C(=O)c3cccc4c(N)ccc(c34)C2=O)c2cccnc12	none
Nc1ccc(N2CCCCC2)c2nonc12	RecA intein inh 74.7 | GFP chromo cs 10.7
CC1=CC(C)(C)N2C(=O)C3(C(C#N)=C(N)Oc4cc(C)oc(=O)c43)c3cc(C)cc1c32 (stereo unspecified)	none
N#CC(C#N)=NNc1ccc(S(=O)(=O)N2CCCCC2)cc1	RecA intein inh 58.3 | GFP chromo cs 18.5
O=C(COC(=O)c1ccc(O)cc1O)NC(=O)Cc1ccccc1	none (no result: Mtb bLac sens, RecA intein inh, Mtb UGM inh, Rv3671c protease)
CC1CC=C(O)C12OCC(C)(C)CO2 (stereo unspecified)	none (no result: Mtb bLac sens, RecA intein inh, Mtb UGM inh, Rv3671c protease)
CCC(=O)N(CC)C1=C(O)c2ccccc2C(=O)C1=O	RecA intein inh 73 | GFP chromo cs 12
CCOc1cc(NC2CS(=O)(=O)CC2O)c(OCC)cc1NC(=O)c1ccccc1 (stereo unspecified)	RecA intein inh 59.4 | GFP chromo cs inactive
CCCC1NC(=O)c2cccnc2-n2c1nc1cc(C)cc(C)c1c2=O (stereo unspecified)	none (no result: Mtb bLac sens, RecA intein inh, Mtb UGM inh, Rv3671c protease)
O=[N+]([O-])c1cc(C(F)(F)F)cc([N+](=O)[O-])c1NCCNC(=S)Nc1ccc(Cl)c(Cl)c1	RecA intein inh 30.3 | GFP chromo cs inactive
CCOC(=O)C1(Cc2cccc(Cl)c2)CCCN(C(=O)CCSC)C1 (stereo unspecified)	none
COc1ccccc1CNC(=O)c1ccc2nc(C)c(N(C)Cc3ccc(NC(C)=O)cc3)n2c1	none (no result: Mtb bLac sens, RecA intein inh, Mtb UGM inh, Rv3671c protease)
COC(=O)c1[nH]c(=O)c2ccccc2c1O	RecA intein inh 81 | GFP chromo cs 15
CCCCCCCCCCC[N+](C)(C)CC/C=C1/c2ccccc2Sc2ccc(Cl)cc21	RecA intein inh 63 | GFP chromo cs 9.5
CC(=O)c1cccc(S(=O)(=O)N2CCN(CCOc3ccccc3)CC2)c1	none (no result: RecA intein inh)
Cc1cn(CC(=O)NCC(C)c2ccccc2)c(=O)[nH]c1=O (stereo unspecified)	none (no result: Mtb bLac sens, RecA intein inh, Mtb UGM inh, Rv3671c protease)
COc1ccc(C(=O)NCCc2cn3ccc(C)cc3n2)cc1	none
COc1cc(C2C(C#N)=C(N)Oc3cc(C)n(CC4CCCO4)c(=O)c32)cc2c1OCO2 (stereo unspecified)	none (no result: Mtb bLac sens, Mtb UGM inh, Rv3671c protease)
CC(C)(C)OC(=O)NCCc1nnc(S(=O)(=O)Cc2ccc(Cl)cc2Cl)o1	RecA intein inh 85 | GFP chromo cs inactive
N=c1c2c(-c3ccccc3)c(-c3ccccc3)n(Cc3ccco3)c2ncn1Cc1ccco1	RecA intein inh 46.9 | GFP chromo cs 14.5
C=Cn1ccnc1CC(O)c1ccc(OC)cc1 (stereo unspecified)	none
CN1N=C(C(C)(C)C)CC1=O	RecA intein inh 36 (no result: GDH-TPI inh, Mtb FBA inh) | GFP chromo cs 19
CCn1ccnc1CN(C)C(=O)C1CCC(=O)N(Cc2cccc(F)c2)C1 (stereo unspecified)	none
O=C(O)CCCN1C(=O)/C(=C\C(Cl)=C\c2ccccc2)SC1=S	RecA intein inh 46 (no result: Rv3671c protease) | GFP chromo cs inactive
O=C(CSc1nc2sccc2c(=O)[nH]1)N1CCN(c2ccccc2)CC1	none
Cc1ccc(NCC(=O)N=Nc2c(O)[nH]c3ccc([N+](=O)[O-])cc23)cc1	none (no result: GDH-TPI inh, Mtb FBA inh)
CC1=C([N+](=O)[O-])C(c2ccccc2)NC(=O)N1 (stereo unspecified)	none
COc1ccccc1C(NC(C)=O)c1c(O)ccc2ccc(O)cc12 (stereo unspecified)	RecA intein inh 79 | GFP chromo cs 5.1
O=S(=O)(Nc1cccc(-c2nnco2)c1)c1ccc(Cl)cc1	none (no result: RecA intein inh)
CCOC(=O)c1ccc(CC2S/C(=C(\C#N)C(C)=O)NC2=O)cc1 (stereo unspecified)	RecA intein inh 81.7 | GFP chromo cs inactive
COc1cc2c(cc1OC)C(c1cc(Br)ccc1F)N(C(=O)CCl)CC2 (stereo unspecified)	RecA intein inh 86 | GFP chromo cs 4.5
COc1ccc(Cl)cc1C(=O)OCC(=O)c1c(N)n(C)c(=O)n(C)c1=O	none (no result: Mtb bLac sens, RecA intein inh, Mtb UGM inh, Rv3671c protease)
CCN(CC)c1ccc2c(c1)CCCN2	RecA intein inh 33 (no result: GDH-TPI inh, Mtb FBA inh) | GFP chromo cs inactive
O=C(Nc1cccc2ccccc12)NC(Cc1ccccc1)C(=O)O (stereo unspecified)	none
CC[C@H](C)C(N)c1cn([C@@H](CC(N)=O)C(=O)N2CCNCC2)nn1 (stereo partly specified)	none (no result: RecA intein inh)
Cc1cccc(Nc2nc(NCc3ccco3)c3ccccc3n2)c1	RecA intein inh 33 | GFP chromo cs 15
CC(=O)N(Cc1ccc(F)cc1)C1=C(NCCc2ccccc2)C(=O)c2ccccc2C1=O	RecA intein inh 78 | GFP chromo cs 11
